In PubChem BioAssay:
Calls of active or inactive are those of the source.

Key:
[1] = anti-His antibody binders, primary screen, artefact control for SMM control protein annotation, biochemical, small-molecule microarray, 635 nm fluorescence (AID 1128); settings: anti-His Alexa647 antibody binding, higher = more signal;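 further: score merges feature fluorescence with signal-to-noise for each printed compound spot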
[2] = system: Human papillomavirus type 1a E7 protein (residues 1-88); assay: HPV1a E7 small-molecule binders, primary screen, biochemical, small-molecule microarray, residues 1-88, 635 nm (AID 1129); settings: small-molecule microarray binding, fluorescence 635 nm; higher = more signal
[3] = target: Focal adhesion kinase 1 (Homo sapiens) (UniProt Q05397); assay: small-molecule microarray binders of FAK, primary screen, biochemical, 635/667 nm fluorescence, BSA, DTT (AID 1130); settings: PTK2 binding, 635 nm fluorescence, higher = more signal;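 further: composite of spot emission at 667 nm and signal to noise over triplicate slides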
[4] = system: Fibrinogen (Alexa647-labelled); assay: fibrinogen binders on compound microarrays, profiling panel, artefact control for SMM control-protein annotation, biochemical, small-molecule microarray, 635/667 nm fluorescence (AID 1131); settings: fibrinogen-A647 binding fluorescence, higher = more signal;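 further: z-score merges 667 nm fluorescence with per-spot signal-to-noise over triplicate slides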
[5] = target: Follistatin (Homo sapiens) (UniProt P19883); assay: follistatin binders on small-molecule microarrays, primary screen, biochemical, small-molecule microarray, 635/667 nm fluorescence (AID 1132); settings: FST binding, 635 nm fluorescence, higher = more signal
[6] = target: Fibroblast growth factor 2 (Homo sapiens) (UniProt P09038); assay: FGF2 binders on small-molecule microarrays, primary screen, biochemical, small-molecule microarray, 635/667 nm fluorescence (AID 1133); settings: small-molecule microarray binding, FGF2, fluorescence 635/667; higher = more signal
[7] = mitochondrial membrane potential change in A549 cells, profiling panel, cell-based, JC-1 fluorescence, basal, 24 h, 100 nL (AID 1138); settings: higher = more signal;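 further: A549 lung adenocarcinoma cells under basal conditions with no added stimulus; test concentration not given here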
Lefty1 = Lefty1 binders on small-molecule microarrays, primary screen, biochemical, small-molecule microarray, 635/667 nm fluorescence (AID 1139); settings: small-molecule microarray binding, fluorescence 635/667; higher = more signal
[8] = system: wheat germ agglutinin (Triticum aestivum), Alexa647-labelled; assay: wheat germ agglutinin binders on compound microarrays, profiling panel, artefact control for SMM control-protein annotation, biochemical, small-molecule microarray, 635/667 nm fluorescence (AID 1140); settings: WGA-A647 binding, 635 nm fluorescence, higher = more signal;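 further: score merges 667 nm feature emission with signal to noise over triplicate slides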
[9] = target: Luciferin 4-monooxygenase (Photinus pyralis) (UniProt P08659); assay: firefly luciferase enzyme inhibitors, primary screen, biochemical, luminescence, purified enzyme, 2006 set (AID 1141); settings: SteadyGlo luminescence, 30 min, higher = more signal, called active from +8 up or from −8 down;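 further: cell-free assay with purified firefly luciferase at 100 ng per well in PBS; test concentration not given here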
Luciferin 4-monooxygenase (Photinus pyralis), sequence (P08659 whole entry, looked up): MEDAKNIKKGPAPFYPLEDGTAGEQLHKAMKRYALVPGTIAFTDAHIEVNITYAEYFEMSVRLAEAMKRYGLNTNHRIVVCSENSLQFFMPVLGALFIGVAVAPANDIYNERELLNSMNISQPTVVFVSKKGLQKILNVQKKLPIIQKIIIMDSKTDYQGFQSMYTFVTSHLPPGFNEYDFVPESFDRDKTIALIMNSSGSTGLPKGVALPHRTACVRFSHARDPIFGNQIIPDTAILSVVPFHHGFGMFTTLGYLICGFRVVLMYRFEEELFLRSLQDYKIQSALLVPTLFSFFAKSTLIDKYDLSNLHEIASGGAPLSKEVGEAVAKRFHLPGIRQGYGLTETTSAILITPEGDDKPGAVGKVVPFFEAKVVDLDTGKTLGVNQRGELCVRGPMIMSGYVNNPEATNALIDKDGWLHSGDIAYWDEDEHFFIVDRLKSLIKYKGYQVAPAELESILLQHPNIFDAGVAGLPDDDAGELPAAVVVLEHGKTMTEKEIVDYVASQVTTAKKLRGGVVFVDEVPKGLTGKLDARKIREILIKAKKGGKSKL

Follistatin (Homo sapiens), sequence (P19883 whole entry, looked up): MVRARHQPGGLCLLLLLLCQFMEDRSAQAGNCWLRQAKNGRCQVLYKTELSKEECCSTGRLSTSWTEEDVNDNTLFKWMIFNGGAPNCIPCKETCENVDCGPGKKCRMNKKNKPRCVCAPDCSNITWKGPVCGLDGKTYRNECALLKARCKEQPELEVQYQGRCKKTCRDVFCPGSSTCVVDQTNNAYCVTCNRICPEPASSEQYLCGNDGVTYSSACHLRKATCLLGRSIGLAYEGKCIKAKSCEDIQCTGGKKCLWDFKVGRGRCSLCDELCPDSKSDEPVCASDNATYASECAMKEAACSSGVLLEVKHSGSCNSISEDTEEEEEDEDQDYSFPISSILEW
Fibroblast growth factor 2 (Homo sapiens), sequence (P09038 whole entry, looked up): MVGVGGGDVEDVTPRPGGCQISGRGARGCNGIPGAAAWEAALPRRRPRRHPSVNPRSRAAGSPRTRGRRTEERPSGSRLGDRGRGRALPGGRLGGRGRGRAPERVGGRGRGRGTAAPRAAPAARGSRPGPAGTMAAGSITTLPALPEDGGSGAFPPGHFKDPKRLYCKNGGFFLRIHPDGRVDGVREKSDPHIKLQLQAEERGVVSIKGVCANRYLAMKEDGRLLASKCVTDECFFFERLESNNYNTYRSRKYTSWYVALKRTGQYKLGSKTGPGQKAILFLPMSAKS
Focal adhesion kinase 1 (Homo sapiens), sequence (Q05397 whole entry, looked up): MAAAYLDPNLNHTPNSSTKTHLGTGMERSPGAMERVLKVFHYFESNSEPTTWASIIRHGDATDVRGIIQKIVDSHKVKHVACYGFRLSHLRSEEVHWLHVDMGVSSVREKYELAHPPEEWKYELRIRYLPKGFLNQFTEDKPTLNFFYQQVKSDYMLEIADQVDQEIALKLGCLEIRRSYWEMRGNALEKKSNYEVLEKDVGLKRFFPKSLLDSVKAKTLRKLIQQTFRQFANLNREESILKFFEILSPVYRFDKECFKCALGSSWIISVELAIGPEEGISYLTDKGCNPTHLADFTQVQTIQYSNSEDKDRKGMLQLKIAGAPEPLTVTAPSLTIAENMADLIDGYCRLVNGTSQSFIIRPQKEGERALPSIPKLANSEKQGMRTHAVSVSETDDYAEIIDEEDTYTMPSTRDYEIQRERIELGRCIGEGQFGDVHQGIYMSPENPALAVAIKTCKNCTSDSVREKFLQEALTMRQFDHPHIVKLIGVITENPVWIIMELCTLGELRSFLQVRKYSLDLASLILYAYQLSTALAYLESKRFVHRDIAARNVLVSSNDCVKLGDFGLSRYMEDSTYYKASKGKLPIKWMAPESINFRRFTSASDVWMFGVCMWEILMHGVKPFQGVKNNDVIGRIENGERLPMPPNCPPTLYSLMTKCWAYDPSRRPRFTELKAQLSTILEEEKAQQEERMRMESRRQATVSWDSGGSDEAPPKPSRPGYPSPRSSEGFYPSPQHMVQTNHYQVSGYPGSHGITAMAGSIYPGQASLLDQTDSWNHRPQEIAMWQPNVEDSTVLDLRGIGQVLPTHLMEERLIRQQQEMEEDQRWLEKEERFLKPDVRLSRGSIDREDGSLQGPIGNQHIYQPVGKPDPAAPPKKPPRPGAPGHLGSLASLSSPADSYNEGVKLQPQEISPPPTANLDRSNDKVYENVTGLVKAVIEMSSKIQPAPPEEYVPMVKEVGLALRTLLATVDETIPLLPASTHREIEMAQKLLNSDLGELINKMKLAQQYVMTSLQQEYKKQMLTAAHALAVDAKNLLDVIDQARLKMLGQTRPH

| Compound | composite z-score [1] | composite z-score [2] | composite z-score [3] | composite z-score [4] | composite z-score [5] | composite z-score [6] | z-score [7] | composite z-score (Lefty1) | composite z-score [8] | z-score [9] |
| --- | --- | --- | --- | --- | --- | --- | --- | --- | --- | --- |
| C#CCN(C(/C=C/c1ccccc1)CO)C(C(=O)O)c1ccccc1 (stereo not given) | -0.375 | -1.19 | 0.492 | 0.116 | -0.523 | -0.354 | -1.04 | -0.346 | -0.0819 | -0.104 (inactive) |
| CS(=O)(=O)CCOC(=O)C1=CC(c2ccc(CO)cc2)=CC(C2CC2)N(Cc2cc3c(cc2Br)OCO3)C=C1C(=O)OCCS(C)(=O)=O (stereo not given) | 1.92 | 1.21 | 0.608 | 0.896 | 0.678 | 0.763 | 2.44 | 1.09 | 0.953 | -1.51 (inactive) |
| CC(C)(C)OC(=O)CC[C@@]1(C(=O)NCCN2CCOCC2)N=C(c2ccc(OCCCO)cc2)O[C@@H]1c1ccccc1 | 1.37 | 1.19 | 0.111 | 1.01 | 1.28 | 0.695 | 1.59 | 0.499 | 1.22 | -1.66 (inactive) |
| O=C1OCCC/C=C\[C@H]2OC34C=CCN(Cn5nnc6ccccc65)C(=O)[C@H]3N(CCCCCO)C(=O)[C@@H]4C12 (stereo not given in full) | 0.123 | -0.654 | -0.43 | -1.02 | -0.31 | -1.16 | 0.248 | -0.204 | -1.03 | 0.786 (inactive) |
| COC(=O)[C@]1(Cc2ccccc2N=[N+]=[N-])N=C(c2ccc(OCCCO)cc2)O[C@@H]1c1ccccc1N=[N+]=[N-] | 2.87 | 0.825 | 0.188 | 0.482 | 1.25 | -0.0133 | -0.856 | 0.131 | 0.149 | -1.42 (inactive) |
| O=C/C=C/c1ccc(Cl)cc1 | -0.318 | -1.36 | -0.195 | -0.991 | -0.329 | -0.236 | 2.19 | -0.283 | -0.488 | -0.712 (inactive) |
| C=CC(COC(C)=O)NS(=O)(=O)c1ccc(Br)cc1 (stereo not given) | 0.192 | 0.971 | -0.271 | 0.596 | 0.902 | 0.608 | 0.499 | 0.673 | 0.0285 | -0.481 (inactive) |
| CC=CC(O)C1C=CC2C(=O)N(c3ccccc3)C(=O)C2N1Nc1ccc(C(C)C)cc1 (stereo not given) | 0.585 | 1.2 | 0.777 | 0.831 | 1.12 | 0.133 | -0.723 | 0.0518 | 1.32 | -0.959 (inactive) |
| COC(=O)[C@@]1(Cc2ccc(F)cc2)[C@H]2c3cc(C(=O)N(C)C)n(CCc4ccccn4)c3C[C@H]2CN1C(=O)c1ccccc1 | 1.47 | 1.25 | 0.994 | 0.0039 | 0.78 | 0.0791 | -0.201 | 0.221 | -0.108 | 2.76 (inactive) |
| CCN(CC)c1ccc(N2CC=CC34O[C@@H]5C=CCCOC(=O)C5[C@H]3C(=O)N(CCCCCO)[C@@H]4C2=O)cc1 (stereo not given in full) | 0.0436 | -0.513 | -0.172 | -0.471 | -0.0495 | -0.304 | 2.56 | -0.0412 | 0.169 | -1.29 (inactive) |
| O=C1N(CCS(=O)(=O)c2ccccc2)Cc2ccccc2[C@H]2OC(c3ccc(OCCCO)cc3)=N[C@@]12CCS(=O)(=O)c1ccccc1 | 2.44 | 1.21 | 0.772 | 0.561 | 1.33 | 1.31 | -1.15 | -0.0425 | 1.09 | -1.7 (inactive) |
| Cc1ccc(S[C@]2(C(=O)NCC(C)C)CC(=O)N(Cc3ccccc3)[C@@H]2c2ccc(CO)cc2I)cc1 | 1.38 | 0.904 | 0.139 | 0.312 | 1.27 | 0.564 | 1.03 | 0.536 | 0.503 | -0.56 (inactive) |
| O=C1O[C@@H](c2ccccc2)[C@@H](c2ccccc2)N2[C@@H](c3ccccc3OCCO)[C@]3(C(=O)Nc4ccc(C#CC5(O)CCCCCC5)cc43)[C@@H](C(=O)Nc3nc4ccccc4s3)[C@H]12 | 1.22 | 1.21 | 0.237 | 0.991 | 1.25 | 1.02 | -1.98 | 0.744 | 0.847 | -0.84 (inactive) |
| CCOC(=O)C[C@H]1[C@H](OC(=O)c2ccc(-c3ccccc3)cc2)[C@@H](NC(=O)c2ccc(-c3ccccc3)cc2)c2cc(OCCCO)ccc2N1C(=O)Cc1ccc(OC)cc1 | 0.296 | 0.226 | 0.315 | 0.656 | 0.13 | -0.167 | 0.322 | -0.245 | -0.0591 | 0.735 (inactive) |
| COc1ccc(CCNC(=O)[C@@]2(Sc3ccc(C)cc3)CC(=O)N(Cc3ccccc3Cl)[C@@H]2c2ccc(CO)cc2I)cc1 | 2.25 | 0.349 | -0.0568 | 0.35 | 1.03 | 0.664 | 2.03 | -0.954 | 0.593 | 0.674 (inactive) |
| COC(=O)C[C@H]1O[C@]2(C(=O)N(Cc3ccccc3)c3ccc(NC(C)=O)cc32)[C@@H](C)[C@@H]1[Si](C)(C)c1ccc(OC)cc1 | 0.242 | 0.822 | -0.0722 | 0.483 | 0.528 | 0.52 | -0.922 | 0.68 | 0.657 | 0.531 (inactive) |
| Cc1ccc(S[C@]2(C(=O)O)CC(=O)N(C3Cc4ccccc4C3)[C@@H]2c2ccc(CO)cc2I)cc1 | 0.198 | 0.27 | 0.148 | 0.439 | 1.09 | -0.499 | 0.478 | -0.936 | 0.513 | 0.285 (inactive) |
| N[C@@H](Cc1ccccc1)Cn1cc(-c2ccccc2)nn1 | -0.0727 | 0.184 | -0.0983 | 0.274 | 0.219 | -0.311 | 0.805 | -0.155 | 0.441 | -1.32 (inactive) |
| COc1ccc(C(O)C2C=CC3C(=O)N(C)C(=O)C3N2Nc2ccccc2)cc1OCc1ccccc1 (stereo not given) | 1.05 | 1.27 | 0.091 | 1.01 | 0.336 | -0.0667 | -0.295 | 0.0084 | 1.34 | -0.51 (inactive) |
| COCCCNC(=O)[C@@]1(CCC(=O)OC(C)(C)C)N=C(c2ccc(OCCCO)cc2)O[C@H]1c1ccccc1CN=[N+]=[N-] | 3.15 | 1.04 | 1.02 | 1.01 | 1.39 | 1.28 | -0.49 | -0.34 | 1.2 | -1.05 (inactive) |
| CC(C)C[C@@H]1NC(=O)[C@H]2C[C@@H](C(=O)NCCCCCCNC(=O)CS)[C@@H](c3cccc(OCCO)c3)N2C1=O | 1.19 | 1.21 | 0.236 | 0.855 | 1.43 | 1.64 | 1 | 1.57 | 0.96 | -1.05 (inactive) |
| O=C1O[C@@H](c2ccccc2)[C@@H](c2ccccc2)N2[C@@H](c3ccc(O)cc3)[C@]3(C(=O)Nc4ccc(C#CC5=CCCCC5)cc43)[C@@H](C(=O)O)[C@H]12 | 3.13 | 1.11 | 0.676 | 0.734 | 0.473 | 0.146 | -0.29 | 0.195 | 1.35 | -3.5 (inactive) |
| O=C1C2C=CC(C(O)c3ccc(F)cc3)N(Nc3ccccc3)C2C(=O)N1c1ccccc1 (stereo not given) | 1.33 | 1.22 | 0.734 | 0.266 | -0.143 | -0.762 | -0.101 | -0.233 | 0.684 | 0.165 (inactive) |
| C=CCOC(=O)[C@@H]1[C@H]2C(=O)O[C@H](c3ccccc3)[C@H](c3ccccc3)N2[C@H](c2ccc(OCCOC(=O)[C@@H]3C[C@@H]4C(=O)N[C@@H](Cc5ccccc5)C(=O)N4[C@@H]3c3cccc(OCCO)c3)cc2)[C@@]12C(=O)Nc1ccc(I)cc12 | 0.351 | 0.675 | 0.184 | 0.199 | 1.33 | 1.55 | -0.917 | 0.951 | 0.181 | 0.152 (inactive) |
| COc1ccc([Si](C)(C)[C@@H]2[C@@H](CCn3cc([C@H](O)c4ccccc4)nn3)O[C@]3(C(=O)N(Cc4ccc(N5C(=O)c6cccc7cccc5c67)cc4)c4ccccc43)[C@H]2C)cc1 | 0.448 | -0.412 | -0.465 | -0.151 | -0.7 | -0.513 | 1.57 | -0.236 | -0.101 | -0.303 (inactive) |
| C[C@]1(C(=O)NCc2ccccc2)c2ccccc2C(=O)N(Cc2cc(F)cc(C(F)(F)F)c2)[C@H]1c1ccc(CO)cc1 | 0.84 | -0.184 | -0.349 | -0.582 | -1.13 | -0.278 | 0.916 | -1.14 | -0.566 | 0.585 (inactive) |
| CC(C)c1ccc(NN2C(C(O)c3cccc(O)c3)C=CC3C(=O)N(c4ccccc4)C(=O)C32)cc1 (stereo not given) | 1.16 | 1.25 | 0.781 | 0.992 | 1.35 | -0.179 | 0.116 | 0.61 | 0.754 | -0.824 (inactive) |
| CCOC(=O)C1=CC[C@@H](c2ccccc2)N(S(=O)(=O)c2ccc(C)cc2)[C@H]1C(=O)OCC | 0.558 | 1.2 | 1.17 | 0.0499 | 0.305 | -0.128 | 1.84 | -0.238 | 0.951 | 0.693 (inactive) |
| Cc1ccc(S[C@]2(C(=O)NCCN3CCOCC3)CC(=O)N(Cc3cc(C(F)(F)F)cc(C(F)(F)F)c3)[C@@H]2c2ccc(CO)cc2I)cc1 | -1.02 | -0.27 | 0.414 | -0.46 | 0.016 | -1.13 | 0.164 | -0.304 | 0.0101 | 1.31 (inactive) |
| COc1cc2c(cc1O)C(C)N(Cc1cccc(OC(F)(F)F)c1)CC2 (stereo not given) | 1.72 | 1.13 | -0.135 | 0.966 | 0.659 | -0.258 | -0.681 | 0.108 | 0.984 | 1.35 (inactive) |
